{
  "source": "PubChem BioAssay (EPA / NIEHS)",
  "note": "Results filed as inconclusive are left out. Calls of active or inactive are those of the source. How the source made its calls: active means hit-call score of the fitted dose curve at least 0.9, where 1 is the maximum; inconclusive means response in the unintended direction; inactive means score below 0.9.",
  "data": [
    {"target": "human Vascular Endothelial Growth Factor Receptor 2 (VEGFR2), KDR (gene 3791) (UniProt P35968)", "sequence (P35968 whole entry, looked up)": "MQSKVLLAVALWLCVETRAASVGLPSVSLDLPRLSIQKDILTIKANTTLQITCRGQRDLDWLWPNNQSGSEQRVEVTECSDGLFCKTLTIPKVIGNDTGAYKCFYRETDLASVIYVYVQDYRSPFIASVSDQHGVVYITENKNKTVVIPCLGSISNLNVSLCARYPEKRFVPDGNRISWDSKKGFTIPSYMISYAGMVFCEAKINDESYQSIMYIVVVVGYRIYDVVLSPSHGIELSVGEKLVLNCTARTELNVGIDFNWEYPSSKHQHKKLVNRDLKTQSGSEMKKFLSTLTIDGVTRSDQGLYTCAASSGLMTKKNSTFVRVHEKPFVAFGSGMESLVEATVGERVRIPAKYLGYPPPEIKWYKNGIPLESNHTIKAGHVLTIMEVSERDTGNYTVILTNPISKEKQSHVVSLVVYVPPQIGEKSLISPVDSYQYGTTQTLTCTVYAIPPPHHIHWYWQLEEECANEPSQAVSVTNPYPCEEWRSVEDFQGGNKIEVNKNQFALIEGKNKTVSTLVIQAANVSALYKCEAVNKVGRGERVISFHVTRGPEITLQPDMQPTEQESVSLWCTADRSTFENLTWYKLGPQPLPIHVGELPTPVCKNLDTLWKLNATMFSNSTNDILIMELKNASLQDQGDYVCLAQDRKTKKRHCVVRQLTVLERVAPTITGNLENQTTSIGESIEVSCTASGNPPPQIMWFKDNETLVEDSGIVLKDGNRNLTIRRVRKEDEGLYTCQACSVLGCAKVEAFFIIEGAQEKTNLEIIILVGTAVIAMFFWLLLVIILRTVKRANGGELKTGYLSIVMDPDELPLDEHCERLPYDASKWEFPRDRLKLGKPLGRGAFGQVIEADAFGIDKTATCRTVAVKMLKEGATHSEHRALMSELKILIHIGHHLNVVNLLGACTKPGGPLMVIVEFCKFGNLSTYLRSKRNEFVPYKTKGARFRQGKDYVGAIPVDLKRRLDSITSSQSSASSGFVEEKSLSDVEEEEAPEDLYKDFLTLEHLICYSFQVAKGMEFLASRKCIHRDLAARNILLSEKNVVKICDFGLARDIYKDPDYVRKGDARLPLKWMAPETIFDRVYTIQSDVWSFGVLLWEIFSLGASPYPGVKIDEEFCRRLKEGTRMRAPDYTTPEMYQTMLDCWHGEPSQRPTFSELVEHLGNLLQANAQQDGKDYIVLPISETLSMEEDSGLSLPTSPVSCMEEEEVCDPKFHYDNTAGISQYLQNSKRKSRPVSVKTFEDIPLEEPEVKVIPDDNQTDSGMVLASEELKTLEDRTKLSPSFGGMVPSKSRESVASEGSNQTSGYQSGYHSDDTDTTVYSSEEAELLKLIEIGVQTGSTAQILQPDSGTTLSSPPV", "assay": "NVS_ENZ_hVEGFR2: NovaScreen (NVS) Enzymatic Assay for human Vascular Endothelial Growth Factor Receptor 2 (VEGFR2) (AID 2283230)", "summary_of_the_method": "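Cell-free recombinant VEGFR2 kinase, fluorescent substrate with electrophoretic mobility-shift separation; read 1 h after dosing. Screened at 25 uM in duplicate, hits to concentration-response up to 50 uM; loss-of-signal versus DMSO.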", "values": [
      {"smiles": "CCCCCCOCCO", "outcome": "inactive"},
      {"smiles": "CCCCCCCCCCCCCO", "outcome": "inactive"},
      {"smiles": "CN[C@H]1CC[C@@H](c2ccc(Cl)c(Cl)c2)c2ccc(S(N)(=O)=O)cc21", "outcome": "inactive"},
      {"smiles": "CC(C)(C)c1cc(O)c(C(C)(C)C)cc1O", "outcome": "inactive"},
      {"smiles": "O=c1[nH]cc(F)c(=O)[nH]1", "outcome": "inactive"}
    ]},
    {"target": "sheep Cyclooxygenase-2 (Cox2), PTGS2 (gene 443460) (UniProt P79208)", "sequence (P79208 whole entry, looked up)": "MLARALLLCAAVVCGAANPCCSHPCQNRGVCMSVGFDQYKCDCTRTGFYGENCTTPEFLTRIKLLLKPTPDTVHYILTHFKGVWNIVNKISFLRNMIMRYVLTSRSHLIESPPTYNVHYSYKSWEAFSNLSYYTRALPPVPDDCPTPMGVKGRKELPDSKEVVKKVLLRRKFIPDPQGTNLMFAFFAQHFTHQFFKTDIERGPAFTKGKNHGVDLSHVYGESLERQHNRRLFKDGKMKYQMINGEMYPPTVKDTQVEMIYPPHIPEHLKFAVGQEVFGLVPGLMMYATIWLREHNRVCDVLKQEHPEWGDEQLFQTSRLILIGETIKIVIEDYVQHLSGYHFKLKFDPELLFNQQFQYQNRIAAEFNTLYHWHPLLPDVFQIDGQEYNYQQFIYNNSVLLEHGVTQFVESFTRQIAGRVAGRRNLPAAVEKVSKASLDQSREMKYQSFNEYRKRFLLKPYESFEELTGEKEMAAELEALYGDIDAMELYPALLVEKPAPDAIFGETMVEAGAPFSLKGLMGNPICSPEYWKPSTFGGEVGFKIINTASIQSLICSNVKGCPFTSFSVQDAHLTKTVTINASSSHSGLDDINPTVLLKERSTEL", "assay": "NVS_ENZ_oCOX2: NovaScreen (NVS) Enzymatic Assay for sheep Cyclooxygenase-2 (Cox2) (AID 2283231)", "summary_of_the_method": "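Enzyme extracted from ovine placenta tested cell-free; activity read colorimetrically by absorbance 0.66 hour after dosing. Primary screen in duplicate at 25 uM; hits rerun as concentration series to 50 uM, loss of signal versus DMSO baseline.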", "values": [
      {"smiles": "CCOC(=O)C(C)(C)Oc1ccc(Cl)cc1", "AC50": "8.26 µM (active)"},
      {"smiles": "CC(=O)Oc1ccccc1C(=O)O", "outcome": "inactive"},
      {"smiles": "CCCCN(CCCC)CCCC", "outcome": "inactive"},
      {"smiles": "C=CCc1ccc(O)c(OC)c1", "AC50": "15.7 µM (active)"},
      {"smiles": "CC(=O)OC/C=C(\\C)CCC=C(C)C", "AC50": "9.67 µM (active)"},
      {"smiles": "Cc1ccc(C)c(O)c1C", "AC50": "3.04 µM (active)"}
    ]},
    {"target": "rat Constitutive Nitric Oxide Synthase (CNOS), Nos1 (gene 24598) (UniProt P29476)", "sequence (P29476 whole entry, looked up)": "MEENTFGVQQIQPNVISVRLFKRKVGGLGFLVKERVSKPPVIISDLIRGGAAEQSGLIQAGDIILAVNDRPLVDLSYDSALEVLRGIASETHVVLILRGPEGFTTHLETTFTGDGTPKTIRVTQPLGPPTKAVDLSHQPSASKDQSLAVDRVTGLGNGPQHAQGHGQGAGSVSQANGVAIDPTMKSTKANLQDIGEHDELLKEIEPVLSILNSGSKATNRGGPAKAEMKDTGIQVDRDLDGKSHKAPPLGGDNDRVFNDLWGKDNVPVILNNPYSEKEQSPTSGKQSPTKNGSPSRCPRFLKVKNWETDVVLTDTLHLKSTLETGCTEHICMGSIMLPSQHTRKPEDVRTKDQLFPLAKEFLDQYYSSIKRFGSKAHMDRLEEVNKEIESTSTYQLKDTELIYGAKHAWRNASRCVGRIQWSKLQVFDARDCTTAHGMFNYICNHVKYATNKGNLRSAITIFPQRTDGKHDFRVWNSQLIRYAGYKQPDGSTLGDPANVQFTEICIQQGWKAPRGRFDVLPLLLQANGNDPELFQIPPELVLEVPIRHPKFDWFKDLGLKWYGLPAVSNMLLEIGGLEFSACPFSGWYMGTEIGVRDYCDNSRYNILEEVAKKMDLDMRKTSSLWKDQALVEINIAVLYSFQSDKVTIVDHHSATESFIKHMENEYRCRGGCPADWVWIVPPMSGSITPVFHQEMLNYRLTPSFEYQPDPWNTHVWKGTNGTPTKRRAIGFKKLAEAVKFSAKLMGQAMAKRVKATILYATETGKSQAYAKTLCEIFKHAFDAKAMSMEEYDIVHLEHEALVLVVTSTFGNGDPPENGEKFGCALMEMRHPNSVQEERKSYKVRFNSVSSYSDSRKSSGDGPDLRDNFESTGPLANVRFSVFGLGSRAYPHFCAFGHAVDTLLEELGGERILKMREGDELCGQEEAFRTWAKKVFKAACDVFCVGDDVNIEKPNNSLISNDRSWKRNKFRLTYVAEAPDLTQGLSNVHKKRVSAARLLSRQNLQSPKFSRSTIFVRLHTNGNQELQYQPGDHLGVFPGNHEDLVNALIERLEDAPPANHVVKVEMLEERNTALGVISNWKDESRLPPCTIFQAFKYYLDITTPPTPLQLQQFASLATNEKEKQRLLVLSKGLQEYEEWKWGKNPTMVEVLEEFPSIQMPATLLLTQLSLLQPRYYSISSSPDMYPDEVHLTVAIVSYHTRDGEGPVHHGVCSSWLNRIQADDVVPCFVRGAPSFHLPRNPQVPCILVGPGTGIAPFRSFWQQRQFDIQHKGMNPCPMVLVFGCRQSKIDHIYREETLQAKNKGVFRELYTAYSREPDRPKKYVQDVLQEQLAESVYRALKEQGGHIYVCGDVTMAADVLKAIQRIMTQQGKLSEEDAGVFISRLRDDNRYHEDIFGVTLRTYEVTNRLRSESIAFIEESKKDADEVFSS", "assay": "NVS_ENZ_rCNOS: NovaScreen (NVS) Enzymatic Assay for rat Constitutive Nitric Oxide Synthase (CNOS) (AID 2283236)", "description": "NVS_ENZ_rCNOS is a biochemical, single-readout assay that uses extracted gene-proteins from Rat brain membranes in a tissue-based cell-free assay. Measurements were taken 1 hour after chemical dosing in a 96-well plate.NVS_ENZ_rCNOS is one of one assay component(s) measured or calculated from the NVS_ENZ_rCNOS assay. It is designed to make measurements of enzyme activity, a form of enzyme reporter, as detected with scintillation counting signals by Filter-based radiodetection technology.Data from the assay component NVS_ENZ_rCNOS was analyzed into 1 assay endpoint. This assay endpoint, NVS_ENZ_rCNOS, was analyzed in the positive analysis fitting direction relative to DMSO as the negative control and baseline of activity. Using a type of enzyme reporter, loss-of-signal activity can be used to understand changes in the enzymatic activity as they relate to the gene Nos1. Furthermore, this assay endpoint can be referred to as a primary readout, because this assay has produced multiple assay endpoints where this one serves a enzymatic activity function. To generalize the intended target to other relatable targets, this assay endpoint is annotated to the oxidoreductase intended target family, where the subfamily is nitric oxide synthase.\nBinding assays used specific radioligands (tritiated, iodinated) with non-radioactive competitive displacement ligands in agonist or antagonist protocols (as indicated) and various reference compounds and inhibitors to titrate specific binding to receptors and transporters. Most enzyme assays (CYPs, kinases, phosphatases, proteases, HDACs) used recombinant protein and specific substrates (fluorescence mostly, some colorimetric and radioactive) and inhibitors, followed by a biochemical separation of substrate and product. All assays for the biochemical HTS were initially run in duplicate at a single concentration (10 uM for CYP450 assays and 25 uM for all others). Assay-chemical combinations meeting a pre-defined threshold (e.g., 30% inhibition and other criteria defined below) were then run in singleton concentration-response format with maximum concentration of 20 uM for CYPs and 50 uM for all others. Each assay was run with positive and negative controls, and concurrent controls on every plate. The follow-up (secondary) screen tested active chemical-pairs in concentration series, as well as a few additional assays not tested in the primary screen, some selected negative inactives, and several cases re-run in the concentration series for confirmatory purposes.", "values": [
      {"smiles": "Cc1cc(=O)[nH]c(=S)[nH]1", "AC50": "6.64 µM (active)"},
      {"smiles": "Nc1ccc2c(c1)C(=O)c1ccccc1C2=O", "outcome": "inactive"},
      {"smiles": "COc1cc(S(=O)(=O)O)c(C)cc1N=Nc1c(O)ccc2cc(S(=O)(=O)O)ccc12", "outcome": "inactive"},
      {"smiles": "COc1ccc(C)cc1N", "AC50": "7.8 µM (active)"},
      {"smiles": "CCCCC(CC)COC(=O)CC(C(=O)OCC(CC)CCCC)S(=O)(=O)O", "note": "(stereo not given)", "outcome": "inactive"},
      {"smiles": "COc1cc(C=O)ccc1O", "outcome": "inactive"}
    ]},
    {"target": "sheep Cyclooxygenase-1 (Cox1), PTGS1 (gene 443551) (UniProt P05979)", "sequence (P05979 whole entry, looked up)": "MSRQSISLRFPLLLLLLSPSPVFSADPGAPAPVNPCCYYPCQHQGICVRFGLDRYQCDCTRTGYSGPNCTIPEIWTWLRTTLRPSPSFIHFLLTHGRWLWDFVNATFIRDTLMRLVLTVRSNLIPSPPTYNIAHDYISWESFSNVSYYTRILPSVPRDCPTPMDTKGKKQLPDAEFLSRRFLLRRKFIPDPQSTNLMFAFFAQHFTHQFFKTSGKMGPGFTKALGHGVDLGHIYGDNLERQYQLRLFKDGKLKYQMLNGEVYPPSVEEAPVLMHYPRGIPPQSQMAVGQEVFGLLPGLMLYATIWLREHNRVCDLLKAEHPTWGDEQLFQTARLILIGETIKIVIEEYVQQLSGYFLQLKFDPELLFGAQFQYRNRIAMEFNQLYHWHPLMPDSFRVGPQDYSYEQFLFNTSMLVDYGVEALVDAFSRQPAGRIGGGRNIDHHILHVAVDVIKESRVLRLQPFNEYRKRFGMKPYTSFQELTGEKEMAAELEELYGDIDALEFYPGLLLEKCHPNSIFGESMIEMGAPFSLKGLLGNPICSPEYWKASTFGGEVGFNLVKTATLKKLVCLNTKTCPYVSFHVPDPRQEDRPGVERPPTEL", "assay": "NVS_ENZ_oCOX1: NovaScreen (NVS) Enzymatic Assay for sheep Cyclooxygenase-1 (Cox1) (AID 2283239);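 further: actives reduce cyclooxygenase activity so potencies are for inhibitors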", "summary_of_the_method": "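Native ovine seminal vesicle protein serves as enzyme source in this biochemical assay. Colorimetric signal is recorded 0.66 h after chemical addition, and decreases versus the DMSO control define activity.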", "values": [
      {"smiles": "CCOC(=O)C(C)(C)Oc1ccc(Cl)cc1", "outcome": "inactive"},
      {"smiles": "CCCCCCC(=O)OCC", "outcome": "inactive"},
      {"smiles": "Nc1nc(N)c2nc(CNc3ccc(C(=O)N[C@@H](CCC(=O)O)C(=O)O)cc3)cnc2n1", "AC50": "1.66 µM (active)"},
      {"smiles": "CC(=O)Oc1ccccc1C(=O)O", "outcome": "inactive"},
      {"smiles": "CC(=O)OC/C=C(\\C)CCC=C(C)C", "AC50": "8.78 µM (active)"},
      {"smiles": "COc1ccc(C)cc1N", "AC50": "10.7 µM (active)"},
      {"smiles": "CCCCC(CC)COC(=O)CC(C(=O)OCC(CC)CCCC)S(=O)(=O)O", "note": "(stereo not given)", "AC50": "6.53 µM (active)"},
      {"smiles": "Cc1ccc(Cl)cc1", "outcome": "inactive"},
      {"smiles": "O=[N+]([O-])C(CO)(CO)CO", "outcome": "inactive"},
      {"smiles": "CC=Cc1ccc(O)c(OC)c1", "outcome": "inactive"}
    ]},
    {"target": "Adenosine receptor A1 (Bos taurus) (UniProt P28190)", "sequence (P28190 whole entry, looked up)": "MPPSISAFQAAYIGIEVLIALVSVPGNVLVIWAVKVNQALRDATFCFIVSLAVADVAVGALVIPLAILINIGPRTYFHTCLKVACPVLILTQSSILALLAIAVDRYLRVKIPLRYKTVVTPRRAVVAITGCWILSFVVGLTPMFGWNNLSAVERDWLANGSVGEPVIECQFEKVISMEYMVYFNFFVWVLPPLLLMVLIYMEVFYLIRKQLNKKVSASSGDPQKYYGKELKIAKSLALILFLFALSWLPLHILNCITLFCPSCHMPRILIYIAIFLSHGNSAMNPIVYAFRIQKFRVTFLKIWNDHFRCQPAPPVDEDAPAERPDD", "assay": "NVS_GPCR_bAdoR_NonSelective: NovaScreen (NVS) G Protein-Coupled Receptor Assay for bovine Adenosine Receptor (AdoR), Non-selective Binding (AID 2283244)", "summary_of_the_method": "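Bovine striatal membranes, radioligand displacement binding, 1 h after dosing, filter-based scintillation counting. Screened in duplicate at 25 uM, then concentration-response up to 50 uM; loss of specific binding relative to DMSO.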", "values": [
      {"smiles": "Nc1ccc2c(c1)C(=O)c1ccccc1C2=O", "AC50": "25 µM (active)"},
      {"smiles": "Cc1ccc(N(C)C)cc1", "outcome": "inactive"},
      {"smiles": "Oc1ccc2ccccc2c1N=Nc1ccccc1", "AC50": "25 µM (active)"},
      {"smiles": "COc1cc(S(=O)(=O)O)c(C)cc1N=Nc1c(O)ccc2cc(S(=O)(=O)O)ccc12", "outcome": "inactive"},
      {"smiles": "O=c1c(O)c(-c2ccc(O)c(O)c2)oc2cc(O)cc(O)c12", "AC50": "0.89 µM (active)"}
    ]},
    {"system": "not listed separately", "assay": "NVS_GPCR_bNPY_NonSelective: NovaScreen (NVS) G Protein-Coupled Receptor Assay for bovine Neuropeptide Y (NPY) Receptor, Non-selective Binding (AID 2283245)", "summary_of_the_method": "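Bovine hippocampal membranes incubated 1 hour with radioligand and test chemical. Bound ligand measured by filter-based scintillation counting. Single-concentration screen at 25 uM in duplicate, then concentration-response up to 50 uM.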", "values": [
      {"smiles": "CCCCCCOCCO", "outcome": "inactive"},
      {"smiles": "CCCCCCCCCCCC(=O)OC", "outcome": "inactive"},
      {"smiles": "COc1ccc(S(=O)(=O)N2C(=O)[C@@](c3ccccc3OC)(N3C[C@H](O)C[C@H]3C(=O)N(C)C)c3cc(Cl)ccc32)c(OC)c1", "outcome": "inactive"}
    ]}
  ]
}
